Our source for the Potency values is PubChem BioAssay (NCATS).

Inconclusive results are not listed. Entries that show only a call come without a potency. Activity calls are given as the source filed them. Calls follow the shape of the dose curve; as a rule, active = well fitted inhibition curve with a large enough effect; inconclusive = small, poorly fitted or top-dose-only effect; inactive = flat fitted curve, though single readings scatter.
Potency is read from the fitted curve at half-maximal effect.

For one assay, the system named is DIV17. In words: qHTS profiling for inhibitors of Plasmodium falciparum proliferation (AID 504749). Also: nearly all actives have a fitted effect of over 60% in size. Particulars: P. falciparum in erythrocytes, SYBR Green DNA, 72 h; series mostly up to 28.7 µM. The procedure, abridged: (§1)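 Each compound contacts P. falciparum-infected red blood cells for 72 h at 37 C; lysis buffer (Tris, EDTA, saponin, Triton X, SYBR Green I) is added and fluorescence measured next morning; values normalized to controls.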
With `O=C(OCc1ccccc1)c1ccc(O)cc1`, the Potency entry is “inactive”. The same measure, in the same setting: the value for `CC(/C=C/C=C(\C)C(=O)O[C@@H]1O[C@H](CO[C@@H]2O[C@H](CO)[C@@H](O)[C@H](O)[C@H]2O)[C@@H](O)[C@H](O)[C@H]1O)=C\C=C\C=C(C)\C=C\C=C(/C)C(=O)O[C@@H]1O[C@H](CO[C@@H]2O[C@H](CO)[C@@H](O)[C@H](O)[C@H]2O)[C@@H](O)[C@H](O)[C@H]1O` was “inactive”.

Regarding `COC(=O)[C@@H](N)CS`, the Potency result was “inactive”. Same read-out and setting: the value for `CCCCCCCCCCCCCCCCCC(=O)OC[C@@H](O)[C@H]1OC[C@H](O)[C@H]1O` was “inactive”.

The next assay deals with DIV30. The assay is described as above. Particulars: P. falciparum in erythrocytes, SYBR Green DNA, 72 h; series mostly up to 28.7 µM. The procedure, abridged: as §1
In the case of `COc1ccccc1N1CCN(CCCC(=O)c2ccc(F)cc2)CC1`, the Potency result was “inactive”. On the same count and under the same terms, the value for `CCCCCc1ccc(C)cc1O` was “inactive”; that for `C=CCN1CCCC1CNC(=O)c1cc(S(N)(=O)=O)cc(OC)c1OC` (stereo unspecified) was “inactive”. With `CC(=O)c1ccc2c(c1)N(CCCN1CCN(CCO)CC1)c1ccccc1S2`, the Potency is 16.9 µM (active). On the same count and under the same terms, as for `CN(C)CCOc1ccc(/C(=C(/CCCl)c2ccccc2)c2ccccc2)cc1`, the entry is “inactive”; as for `C[C@]12CCC(=O)C[C@@H]1CC[C@@H]1[C@@H]2CC[C@]2(C)C=CC[C@@H]12`, “inactive”; as for `Cc1ccc(S(=O)(=O)O)cc1C`, “inactive”. For `NCC[C@H](O)C(=O)N[C@@H]1C[C@H](N)[C@@H](O[C@H]2O[C@H](CN)[C@@H](O)[C@H](O)[C@H]2O)[C@H](O)[C@H]1O[C@H]1O[C@H](CO)[C@@H](O)[C@H](N)[C@H]1O`, the Potency entry was “inactive”.

With `CN(C)c1ccc(C(=C2C=CC(=[N+](C)C)C=C2)c2c(O)c(S(=O)(=O)[O-])cc3cc(S(=O)(=O)O)ccc23)cc1`, the Potency result is “inactive”. The same measure, in the same setting: as for `COC(=O)CCC[N+](C)(C)C`, the entry is “inactive”; as for `CC(C)=CCC/C(C)=C/C=C/C(C)=C/C=C/C(C)=C/C=C/C=C(C)/C=C/C=C(C)/C=C/C=C(\C)CCC=C(C)C`, “inactive”. Same read-out and setting: as for `Cn1c(=O)c2c(ncn2CCOC(=O)C(C)(C)Oc2ccc(Cl)cc2)n(C)c1=O`, the entry is “inactive”; as for `O=C(CCCN1CCC(C(=O)c2ccc(F)cc2)CC1)c1ccc(F)cc1`, “inactive”; as for `CC(C)NCC(O)COc1ccccc1-n1cccc1` (stereo unspecified), “inactive”. On the same count and under the same terms, the value for `O=C(CCCN1CCN2CCCC2C1)c1ccc(F)cc1` (stereo unspecified) was “inactive”; that for `Cc1ncc(C[n+]2csc(CCO)c2C)c(N)n1` was “inactive”; that for `N=C(N)c1ccc(/C=C/c2ccc(C(=N)N)cc2O)cc1` was 2.13 µM (active). In the case of `Cc1c(C)c2c(c(C)c1OC(=O)CCC(=O)O)CC[C@@](C)(CCC[C@H](C)CCC[C@H](C)CCCC(C)C)O2`, the Potency result was “inactive”. Same read-out and setting: as for `CC(=O)[O][Al][O]C(C)=O`, the entry is “inactive”; as for `CC1CC(OC(=O)C(O)c2ccccc2)CC(C)(C)C1` (stereo unspecified), “inactive”. The same measure, in the same setting: as for `C=CC[C@@H]1/C=C(\C)C[C@H](C)C[C@H](OC)[C@H]2O[C@@](O)(C(=O)C(=O)N3CCCC[C@H]3C(=O)O[C@H](/C(C)=C/[C@@H]3CC[C@@H](O)[C@H](OC)C3)[C@H](C)[C@@H](O)CC1=O)[C@H](C)C[C@@H]2OC`, the figure is 0.849 µM (active); as for `O=C(OCc1ccccc1)c1ccc(O)cc1`, “inactive”. Still for that read-out and setting: as for `CC(/C=C/C=C(\C)C(=O)O[C@@H]1O[C@H](CO[C@@H]2O[C@H](CO)[C@@H](O)[C@H](O)[C@H]2O)[C@@H](O)[C@H](O)[C@H]1O)=C\C=C\C=C(C)\C=C\C=C(/C)C(=O)O[C@@H]1O[C@H](CO[C@@H]2O[C@H](CO)[C@@H](O)[C@H](O)[C@H]2O)[C@@H](O)[C@H](O)[C@H]1O`, the entry is “inactive”. Turning to `COC(=O)[C@@H](N)CS`, the Potency entry was “inactive”. The same measure, in the same setting: the value for `O.O.O.O.O.O.O.O=S(=O)([O-])[O-].[Co+2]` was 9.53 µM (active). Still for that read-out and setting: the value for `CN(C)CCCSc1ccccc1NC(=O)/C=C/c1ccccc1` was “inactive”. Regarding `CCSc1ccc2c(c1)N(CCCN1CCN(C)CC1)c1ccccc1S2`, the Potency entry is “inactive”.

The next assay has as its system Dd2. The description is as above. Particulars: P. falciparum in erythrocytes, SYBR Green DNA, 72 h; series mostly up to 28.7 µM. The method in brief: as §1
`COc1ccccc1N1CCN(CCCC(=O)c2ccc(F)cc2)CC1`: the Potency result is “inactive”. For `CCCCCc1ccc(C)cc1O`, the Potency result was “inactive”. The same measure, in the same setting: as for `CC[C@H]1OC(=O)[C@H](C)[C@@H](O[C@H]2C[C@@](C)(OC)[C@@H](O)[C@H](C)O2)[C@H](C)[C@@H](O[C@@H]2O[C@H](C)C[C@H](N(C)C)[C@H]2O)[C@](C)(O)C[C@@H](C)CN(C)[C@H](C)[C@@H](O)[C@]1(C)O`, the figure is 0.355 µM (active); as for `CCCCCCCCCCCCCCCCOCCOCCOCCOCCOCCOCCOCCOCCOCCOCCOCCOCCOCCOCCOCCOCCOCCOCCOCCOCCO`, 11.2 µM (active); as for `C=CCN1CCCC1CNC(=O)c1cc(S(N)(=O)=O)cc(OC)c1OC` (stereo unspecified), “inactive”. Still for that read-out and setting: as for `CC(=O)c1ccc2c(c1)N(CCCN1CCN(CCO)CC1)c1ccccc1S2`, the figure is 12.6 µM (active); as for `CN(C)CCOc1ccc(/C(=C(/CCCl)c2ccccc2)c2ccccc2)cc1`, “inactive”; as for `C[C@]12CCC(=O)C[C@@H]1CC[C@@H]1[C@@H]2CC[C@]2(C)C=CC[C@@H]12`, “inactive”. On the same count and under the same terms, the value for `Cc1ccc(S(=O)(=O)O)cc1C` was “inactive”; that for `NCC[C@H](O)C(=O)N[C@@H]1C[C@H](N)[C@@H](O[C@H]2O[C@H](CN)[C@@H](O)[C@H](O)[C@H]2O)[C@H](O)[C@H]1O[C@H]1O[C@H](CO)[C@@H](O)[C@H](N)[C@H]1O` was “inactive”. Regarding `CN(C)c1ccc(C(=C2C=CC(=[N+](C)C)C=C2)c2c(O)c(S(=O)(=O)[O-])cc3cc(S(=O)(=O)O)ccc23)cc1`, the Potency entry was “inactive”.

Consider `COC(=O)CCC[N+](C)(C)C`, for which the Potency entry was “inactive”.

With `CC(C)=CCC/C(C)=C/C=C/C(C)=C/C=C/C(C)=C/C=C/C=C(C)/C=C/C=C(C)/C=C/C=C(\C)CCC=C(C)C`, the Potency result is “inactive”. On the same count and under the same terms, as for `C/C(=C\C(=O)OCCCCCCCCC(=O)O)C[C@@H]1OC[C@H](C[C@@H]2O[C@H]2[C@@H](C)[C@H](C)O)[C@@H](O)[C@H]1O`, the figure is 0.178 µM (active). On the same count and under the same terms, as for `C=CC[N+]1([C@H]2C[C@H]3[C@@H]4CC[C@H]5C[C@H](O)[C@@H](N6CCOCC6)C[C@]5(C)[C@H]4CC[C@]3(C)[C@H]2OC(C)=O)CCCC1`, the figure is 10 µM (active); as for `C#C[C@]1(O)CC[C@@H]2[C@H]3CCC4=CC(=O)CC[C@H]4[C@H]3C(=C)C[C@@]21CC`, “inactive”. On the same count and under the same terms, the value for `CC(C)C1=CC2=CC[C@@H]3[C@](C)(CCC[C@@]3(C)C(=O)O)[C@H]2CC1` was “inactive”. Regarding `Cn1c(=O)c2c(ncn2CCOC(=O)C(C)(C)Oc2ccc(Cl)cc2)n(C)c1=O`, the Potency result was “inactive”. Consider `O=C(CCCN1CCC(C(=O)c2ccc(F)cc2)CC1)c1ccc(F)cc1`, for which the Potency is 8.91 µM (active). The same measure, in the same setting: as for `O=C(CCCN1CCN2CCCC2C1)c1ccc(F)cc1` (stereo unspecified), the figure is 12.6 µM (active); as for `Cc1ncc(C[n+]2csc(CCO)c2C)c(N)n1`, “inactive”.

With `Cc1cc(C(=O)NCCc2ccc(S(=O)(=O)NC(=O)NN3CCCCCC3)cc2)no1`, the Potency entry was “inactive”. Same read-out and setting: as for `N=C(N)c1ccc(/C=C/c2ccc(C(=N)N)cc2O)cc1`, the figure is 0.112 µM (active); as for `Cc1c(C)c2c(c(C)c1OC(=O)CCC(=O)O)CC[C@@](C)(CCC[C@H](C)CCC[C@H](C)CCCC(C)C)O2`, 11.2 µM (active).

As for `CC(=O)[O][Al][O]C(C)=O`, the Potency entry is “inactive”. Same read-out and setting: the value for `CC1CC(OC(=O)C(O)c2ccccc2)CC(C)(C)C1` (stereo unspecified) was “inactive”; that for `C=CC[C@@H]1/C=C(\C)C[C@H](C)C[C@H](OC)[C@H]2O[C@@](O)(C(=O)C(=O)N3CCCC[C@H]3C(=O)O[C@H](/C(C)=C/[C@@H]3CC[C@@H](O)[C@H](OC)C3)[C@H](C)[C@@H](O)CC1=O)[C@H](C)C[C@@H]2OC` was 0.112 µM (active); that for `OCCOCCOCCO` was “inactive”. Still for that read-out and setting: as for `O=C(OCc1ccccc1)c1ccc(O)cc1`, the entry is “inactive”; as for `CC(/C=C/C=C(\C)C(=O)O[C@@H]1O[C@H](CO[C@@H]2O[C@H](CO)[C@@H](O)[C@H](O)[C@H]2O)[C@@H](O)[C@H](O)[C@H]1O)=C\C=C\C=C(C)\C=C\C=C(/C)C(=O)O[C@@H]1O[C@H](CO[C@@H]2O[C@H](CO)[C@@H](O)[C@H](O)[C@H]2O)[C@@H](O)[C@H](O)[C@H]1O`, “inactive”. The same measure, in the same setting: the value for `COC(=O)[C@@H](N)CS` was “inactive”; that for `O.O.O.O.O.O.O.O=S(=O)([O-])[O-].[Co+2]` was 7.94 µM (active); that for `O=P(O)(O)OP(=O)(O)O` was “inactive”.

With `CCSc1ccc2c(c1)N(CCCN1CCN(C)CC1)c1ccccc1S2`, the Potency result was “inactive”. Same read-out and setting: the value for `CCCCCCCCCCCCCCCCCC(=O)OC[C@@H](O)[C@H]1OC[C@H](O)[C@H]1O` was “inactive”.
